# In the supplement of paper PMC4466140:
# Tests used:
# Assay in all cases: SPOT peptide array binding signal intensity (averaged, normalized) (arbitrary units (background-subtracted, floor 0; scale differs between SH3 domains)); higher = stronger binding of the SH3 domain to the peptide
# AgAbp1 = molecular target: AgAbp1
# In short: (§1)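 SH3 domains from four yeast species were expressed as GST fusions in E. coli BL21(DE3) and purified on glutathione Sepharose. Each was incubated at 10 μg/ml overnight at 4°C in TBS-based blocking buffer on cellulose membranes bearing synthetic 15-mer peptides, in which serines replaced cysteines. Bound protein was detected with anti-GST antibody, an HRP anti-mouse secondary and luminol, then imaged and quantified with Genespotter. The binding signal is the normalized, background-subtracted spot intensity averaged over replicates, in arbitrary units that are not the same from one domain to another.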
# AgBbc1 = molecular target: AgBbc1
# In short: as §1
# AgBem1-D1 = molecular target: AgBem1-D1
# In short: as §1
# AgBzz1-D1 = molecular target: AgBzz1-D1
# In short: as §1
# AgBzz1-D2 = molecular target: AgBzz1-D2
# In short: as §1
# AgCyk3 = molecular target: AgCyk3
# In short: as §1
# AgFus1 = molecular target: AgFus1
# In short: as §1
# AgHof1 = molecular target: AgHof1
# In short: as §1
# AgHse1 = molecular target: AgHse1
# In short: as §1
# AgLsb1 = molecular target: AgLsb1
# In short: as §1
# AgLsb4 = molecular target: AgLsb4
# In short: as §1
# AgMyo5 = molecular target: AgMyo5
# In short: as §1
# AgNbp2 = molecular target: AgNbp2
# In short: as §1
# AgRvs167 = molecular target: AgRvs167
# In short: as §1
# AgSho1 = molecular target: AgSho1
# In short: as §1
# AgSla1-D1-D2 = molecular target: AgSla1-D1-D2
# In short: as §1
# AgSla1-D3 = molecular target: AgSla1-D3
# In short: as §1
# CaAbp1-D1 = molecular target: CaAbp1-D1
# In short: as §1
# CaAbp1-D2 = molecular target: CaAbp1-D2
# In short: as §1
# CaBbc1 = molecular target: CaBbc1
# In short: as §1
# CaBem1-D1 = molecular target: CaBem1-D1
# In short: as §1
# CaBzz1-D1 = molecular target: CaBzz1-D1
# In short: as §1
# CaBzz1-D2 = molecular target: CaBzz1-D2
# In short: as §1
# CaCyk3 = molecular target: CaCyk3
# In short: as §1
# CaFus1 = molecular target: CaFus1
# In short: as §1
# CaHof1 = molecular target: CaHof1
# In short: as §1
# CaHse1 = molecular target: CaHse1
# In short: as §1
# CaLsb1 = molecular target: CaLsb1
# In short: as §1
# CaLsb4 = molecular target: CaLsb4
# In short: as §1
# CaMyo5 = molecular target: CaMyo5
# In short: as §1
# CaNbp2 = molecular target: CaNbp2
# In short: as §1
# CaRvs167 = molecular target: CaRvs167
# In short: as §1
# CaRvs167-3 = molecular target: CaRvs167-3
# In short: as §1
# CaSho1 = molecular target: CaSho1
# In short: as §1
# CaSla1-D1-D2 = molecular target: CaSla1-D1-D2
# In short: as §1
# CaSla1-D3 = molecular target: CaSla1-D3
# In short: as §1
# ScAbp1 = molecular target: ScAbp1
# In short: as §1
# ScBbc1 = molecular target: ScBbc1
# In short: as §1
# ScBem1-D1 = molecular target: ScBem1-D1
# In short: as §1
# ScBzz1-D1 = molecular target: ScBzz1-D1
# In short: as §1
# ScBzz1-D2 = molecular target: ScBzz1-D2
# In short: as §1
# ScCyk3 = molecular target: ScCyk3
# In short: as §1
# ScFus1 = molecular target: ScFus1
# In short: as §1
# ScHof1 = molecular target: ScHof1
# In short: as §1
# ScHse1 = molecular target: ScHse1
# In short: as §1
# ScLsb1 = molecular target: ScLsb1
# In short: as §1
# ScLsb2 = molecular target: ScLsb2
# In short: as §1
# ScLsb3 = molecular target: ScLsb3
# In short: as §1
# ScLsb4 = molecular target: ScLsb4
# In short: as §1
# ScMyo3 = molecular target: ScMyo3
# In short: as §1
# ScMyo5 = molecular target: ScMyo5
# In short: as §1
# ScNbp2 = molecular target: ScNbp2
# In short: as §1
# ScPex13 = molecular target: ScPex13
# In short: as §1
# ScRvs167 = molecular target: ScRvs167
# In short: as §1
# ScSho1 = molecular target: ScSho1
# In short: as §1
# ScSla1-D1-D2 = molecular target: ScSla1-D1-D2
# In short: as §1
# ScSla1-D3 = molecular target: ScSla1-D3
# In short: as §1
# SpAbp1-D1 = molecular target: SpAbp1-D1
# In short: as §1
# SpBbc1 = molecular target: SpBbc1
# In short: as §1
# SpBzz1-D1 = molecular target: SpBzz1-D1
# In short: as §1
# SpBzz1-D2 = molecular target: SpBzz1-D2
# In short: as §1
# SpCyk3 = molecular target: SpCyk3
# In short: as §1
# SpHof1 = molecular target: SpHof1
# In short: as §1
# SpHof1-2 = molecular target: SpHof1-2
# In short: as §1
# SpHof1-3 = molecular target: SpHof1-3
# In short: as §1
# SpHse1 = molecular target: SpHse1
# In short: as §1
# SpLsb1 = molecular target: SpLsb1
# In short: as §1
# SpLsb4 = molecular target: SpLsb4
# In short: as §1
# SpMyo1 = molecular target: SpMyo1
# In short: as §1
# SpNbp2 = molecular target: SpNbp2
# In short: as §1
# SpPex13 = molecular target: SpPex13
# In short: as §1
# SpRvs167 = molecular target: SpRvs167
# In short: as §1
# SpSla1-D1-D2 = molecular target: SpSla1-D1-D2
# In short: as §1
# SpSla1-D3 = molecular target: SpSla1-D3
# In short: as §1
binder,measurement,setting,value
ERPKRRAPPPVPKKP,SPOT peptide array binding signal intensity,AgAbp1,1360
same,SPOT peptide array binding signal intensity,AgBbc1,936
same,SPOT peptide array binding signal intensity,AgBem1-D1,86.5
same,SPOT peptide array binding signal intensity,AgBzz1-D1,1350
same,SPOT peptide array binding signal intensity,AgBzz1-D2,1190
same,SPOT peptide array binding signal intensity,AgCyk3,2
same,SPOT peptide array binding signal intensity,AgFus1,3.5
same,SPOT peptide array binding signal intensity,AgHof1,124
same,SPOT peptide array binding signal intensity,AgHse1,22
same,SPOT peptide array binding signal intensity,AgLsb1,62.5
same,SPOT peptide array binding signal intensity,AgLsb4,25
same,SPOT peptide array binding signal intensity,AgMyo5,359
same,SPOT peptide array binding signal intensity,AgNbp2,292
same,SPOT peptide array binding signal intensity,AgRvs167,1.83
same,SPOT peptide array binding signal intensity,AgSho1,83
same,SPOT peptide array binding signal intensity,AgSla1-D1-D2,7
same,SPOT peptide array binding signal intensity,AgSla1-D3,140
same,SPOT peptide array binding signal intensity,CaAbp1-D1,1770
same,SPOT peptide array binding signal intensity,CaAbp1-D2,1480
same,SPOT peptide array binding signal intensity,CaBbc1,1090
same,SPOT peptide array binding signal intensity,CaBem1-D1,42.5
same,SPOT peptide array binding signal intensity,CaBzz1-D1,6780
same,SPOT peptide array binding signal intensity,CaBzz1-D2,3000
same,SPOT peptide array binding signal intensity,CaCyk3,29
same,SPOT peptide array binding signal intensity,CaFus1,30
same,SPOT peptide array binding signal intensity,CaHof1,0.5
same,SPOT peptide array binding signal intensity,CaHse1,24.8
same,SPOT peptide array binding signal intensity,CaLsb1,≤ 0
same,SPOT peptide array binding signal intensity,CaLsb4,243
same,SPOT peptide array binding signal intensity,CaMyo5,4.5
same,SPOT peptide array binding signal intensity,CaNbp2,814
same,SPOT peptide array binding signal intensity,CaRvs167,16.7
same,SPOT peptide array binding signal intensity,CaRvs167-3,0.75
same,SPOT peptide array binding signal intensity,CaSho1,6
same,SPOT peptide array binding signal intensity,CaSla1-D1-D2,2360
same,SPOT peptide array binding signal intensity,CaSla1-D3,698
same,SPOT peptide array binding signal intensity,ScAbp1,2010
same,SPOT peptide array binding signal intensity,ScBbc1,460
same,SPOT peptide array binding signal intensity,ScBem1-D1,4
same,SPOT peptide array binding signal intensity,ScBzz1-D1,2120
same,SPOT peptide array binding signal intensity,ScBzz1-D2,66
same,SPOT peptide array binding signal intensity,ScCyk3,2.5
same,SPOT peptide array binding signal intensity,ScFus1,6
same,SPOT peptide array binding signal intensity,ScHof1,≤ 0
same,SPOT peptide array binding signal intensity,ScHse1,≤ 0
same,SPOT peptide array binding signal intensity,ScLsb1,101
same,SPOT peptide array binding signal intensity,ScLsb2,70
same,SPOT peptide array binding signal intensity,ScLsb3,608
same,SPOT peptide array binding signal intensity,ScLsb4,10
same,SPOT peptide array binding signal intensity,ScMyo3,1180
same,SPOT peptide array binding signal intensity,ScMyo5,959
same,SPOT peptide array binding signal intensity,ScNbp2,577
same,SPOT peptide array binding signal intensity,ScPex13,257
same,SPOT peptide array binding signal intensity,ScRvs167,151
same,SPOT peptide array binding signal intensity,ScSho1,166
same,SPOT peptide array binding signal intensity,ScSla1-D1-D2,1960
same,SPOT peptide array binding signal intensity,ScSla1-D3,691
same,SPOT peptide array binding signal intensity,SpAbp1-D1,280
same,SPOT peptide array binding signal intensity,SpBbc1,76
same,SPOT peptide array binding signal intensity,SpBzz1-D1,1460
same,SPOT peptide array binding signal intensity,SpBzz1-D2,40.2
same,SPOT peptide array binding signal intensity,SpCyk3,1
same,SPOT peptide array binding signal intensity,SpHof1,112
same,SPOT peptide array binding signal intensity,SpHof1-2,12
same,SPOT peptide array binding signal intensity,SpHof1-3,122
same,SPOT peptide array binding signal intensity,SpHse1,43.2
same,SPOT peptide array binding signal intensity,SpLsb1,302
same,SPOT peptide array binding signal intensity,SpLsb4,489
same,SPOT peptide array binding signal intensity,SpMyo1,1100
same,SPOT peptide array binding signal intensity,SpNbp2,10
same,SPOT peptide array binding signal intensity,SpPex13,15
same,SPOT peptide array binding signal intensity,SpRvs167,175
same,SPOT peptide array binding signal intensity,SpSla1-D1-D2,215
same,SPOT peptide array binding signal intensity,SpSla1-D3,≤ 0
